Assay results: PubChem BioAssay (NCI)
Compounds without any hit were thinned out: in the full panel of roughly 83,000, 20% have a hit.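 The test compound was applied at a single concentration to cells in 96-well plates for 48 hours, and percent growth was recorded.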 Unmarked numbers belong to inactive results. Activity calls are given as the source filed them. Rule for the calls: active = growth percent below 10; inactive = the rest.

What was measured:
Test in all cases: NCI-60 one-dose screen, 48 h (100 = growth as untreated, 0 = no growth, -100 = all killed)
Settings in all cases: 10 µM unless noted
[1] = system: HT29 colon
[2] = system: SNB-75 CNS
[3] = system: SNB-19 CNS
[4] = system: U251 CNS
[5] = system: PC-3 prostate
[6] = system: SK-MEL-5 melanoma
[7] = system: UACC-62 melanoma
[8] = system: LOX IMVI melanoma
[9] = system: SK-MEL-28 melanoma
[10] = system: SK-MEL-2 melanoma

Row | Structure (SMILES) | growth [1] | growth [2] | growth [3] [%] | growth [4] | growth [5] | growth [6] [%] | growth [7] [%] | growth [8] | growth [9] [%] | growth [10]
1 | N#Cc1c(-c2ccc(Cl)cc2)nc(SCc2ccccc2)nc1N1CCNCC1 | -47.6% (active) | 69.5% | 69.8 | -65.6% (active) | 59.2% | 84.5 | 89.8 | -71.5% (active) | 108 | 112%
2 | CCOc1ccc([C@H]2C(C(=O)c3ccc(Cl)cc3)C3(N[C@@H]2c2ccccc2)C(=O)Nc2ccc(Br)cc23)cc1 (stereo not given in full) | -27.1% (active) | 26.9% | 47.6 | 13.5% | 13.8% | 47.8 | 51.4 | -36.2% (active) | 75.2 | 56.6%
3 | CS(=O)(=O)c1ccc(-c2nc3ccccn3c2C=Nc2ccc(Cl)cc2)cc1 | 75.7% | 77.9% | 89.1 | 91.9% | 57.8% | 68.6 | 24.5 | -59.2% (active) | 74.3 | 107%
4 | CCCC(=O)NC(c1cccnc1)c1cc(C)c2cccnc2c1O (stereo not given) | 21.5% | 77.5% | 61.4 | 41.3% | 56.9% | 48.7 | 28.4 | 40.2% | 42.5 | 101%
5 | CC(=O)c1ccc(Nc2nc(SC(C)C)nc(-c3ccccc3)c2C#N)cc1 | 99.6% | 92.3% | 87.2 | 89.5% | 88.1% | 98.1 | 82.3 | 95.1% | 104 | 117%
6 | O=C(CSc1nc2sc3c(c2c(=O)n1-c1ccc(Cl)cc1)CCCC3)NNC(=O)Nc1ccc(Cl)c(C(F)(F)F)c1 | 6.06% (active) | 42.1% | 50.4 | 4.22% (active) | -2.4% (active) | 34.7 | 37.1 | 1.34% (active) | 53.7 | -9.26% (active)
7 | O=C1/C(=C/C2=Cc3ccccc3OC2)SC(=S)N1c1ccc(F)cc1 | 118% | 100% | 93.2 | 94.9% | 115% | 100 | 97.4 | 92.5% | 97.9 | 120%
8 | O=c1/c(=C\c2ccc(-c3ccccc3)o2)sc2nc(-c3ccccc3)nn12 | 102% | 99.8% | 93.3 | 98.8% | 95.7% | 101 | 98.7 | 95.9% | 109 | 114%
9 | CCN1CCN(S(=O)(=O)c2oc(-c3ccc(Cl)cc3)nc2C#N)CC1 | 2.82% (active) | 87.5% | 95.8 | 96.6% | 87.4% | 95.2 | 88.7 | -89.2% (active) | 53.5 | 104%
10 | COc1ccc(-c2nc3ccc(-c4nnc(SCC(=O)Nc5ccc(C(=O)/C=C/c6ccc(Cl)cc6)cc5)o4)cc3[nH]2)cc1OC | 108% | 106% | 109 | 100% | 97.7% | 97.6 | 98 | 3.17% (active) | 105 | 112%
11 | Cc1sc2c(c1C)c(=O)nc1c(-c3nc(-c4ccc(F)cc4)no3)n[nH]n12 | 110% | 85.7% | 101 | 102% | 89.6% | 107 | 97.8 | 93.7% | 115 | 113%
12 | N#Cc1nc(-c2ccccc2)oc1S(N)(=O)=O | 43.8% | 91.7% | 95.3 | 92.6% | 81.4% | 76.2 | 66.6 | 10.5% | 69.5 | 84.9%
13 | NC(=O)c1cc(-c2ccc3ncnc(N4CCc5cc(F)c(Cl)cc54)c3c2)cnc1N | 21% | -25% (active) | 39.5 | 40.8% | 25% | 52.1 | 26 | 24% | 28.8 | -51.5% (active)
